Bioassay records deposited in PubChem BioAssay by National Center for Advancing Translational Sciences (NCATS).
TDP1 cell CPT = growth inhibition of DT40 Tdp1-/-;hTDP1 cells with camptothecin (screen for TDP1 inhibitors). chicken DT40 Tdp1-/-;hTDP1 cells + 20 nM CPT, ATP luminescence, 48 h. Potency, µM (titrated, usually from 46.2 µM), without a hit: at the top dose activity change, negative = growth inhibition, hits mostly inhibitors. 420,000 tested, 12% active. AID 686979; further: nearly all actives have a fitted effect of over 55% in size
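Chicken DT40 Tdp1-/- cells stably complemented with human TDP1 were seeded at 400 cells/well in medium containing 20 nM camptothecin, exposed to pin-transferred compounds, and grown at 37 °C for at least 48 hr. Viability was read as ATP luminescence.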
HT1080 IDH1KD tx = toxicity to HT-1080 IDH1 knockdown cells (counter line); HT-1080 IDH1 knockdown viability, ATP luminescence, 48 h; Potency, µM (top dose mostly 46.1 µM), for the others: at the top dose activity, negative = toxicity, hits mostly cytotoxic; 360,000 tested, 2% active; AID 686971;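 further: 0% = DMSO wells and -100% = cell-free medium wells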
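After a 2 h attachment period, IDH1KD HT-1080 cells took pin-transferred compound for 48 h at 37 °C; ATP-based luminescence after 10 min room-temperature reagent incubation reported viability.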
HT1080NT lethal = kills 2HG-producing HT-1080-NT fibrosarcoma cells | 360,000 tested, 1.6% active | HT-1080-NT fibrosarcoma viability, CellTiter-Glo ATP luminescence, 48 h | Potency, µM (top dose mostly 46.1 µM), for the others: top-dose activity, negative = less viability, hits mostly cytotoxic;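 further: NT is the 2HG producing partner of a matched IDH1 knockdown line; 0% = DMSO-treated cells and -100% = media-only wells without cells; nearly all actives have a fitted effect of over 55% in size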
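HT-1080-NT fibrosarcoma cells (2HG-overproducing), 750 cells/well in RPMI with 5% FBS, dosed after 2 h and incubated 48 h at 37C. CellTiter-Glo luminescence normalized to DMSO and no-cell wells; concentration-response curves fitted and classed.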
KB-3-1 tox = KB-3-1 parental cell cytotoxicity | Potency, µM (top dose mostly 46.1 µM), most hits filed as cytotoxic | KB-3-1 viability, CellTiter-Glo ATP luminescence, 72 h | 400,000 tested, 1.4% active; further: nearly all actives have a fitted effect of over 60% in size
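Using CellTiter-Glo luminescence, growth of non-resistant KB-3-1 adenocarcinoma cells is assessed 72 h after pin-tool compound addition at 37 °C. Normalized responses across the concentration series yield fitted curves.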
KB-V1 MDR tox = KB-V1 MDR subline cytotoxicity; AID 1347076; 400,000 tested, 3.4% active; KB-V1 MDR cells viability, CellTiter-Glo, 72 h; Potency, µM (titrated, usually from 46.1 µM), actives largely listed as cytotoxic; further: nearly all actives have a fitted effect of over 60% in size
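Following 72 h at 37 degrees C with compound, KB-V1 cell viability was read by CellTiter-Glo luminescence, medium being phenol-red-free DMEM plus 10% FBS; concentration-response parameters came from normalized, curve-fitted qHTS data.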
DT40 TDP1 no CPT = qHTS for Inhibitors of human tyrosyl-DNA phosphodiesterase 1 (TDP1): qHTS in cells in absence of CPT. DT40 Tdp1-/- hTDP1 cells, no CPT, ATP luminescence, 48 h. Potency, µM (highest dose often 46.2 µM), for inactives: at the top dose activity change, negative = growth inhibition, actives largely listed as inhibitors. 420,000 tested, 15% active. AID 686978, 2013; further: nearly all actives have a fitted effect of over 55% in size
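DT40 Tdp1-/-;hTDP1 cells, no CPT (DMSO vehicle only), 400 cells/well; compounds pin-transferred; ≥48 hr, 37 °C; CellTiter-Glo 30 min RT dark, luminescence read.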
The depositor's hits bear a star; i = inactive; ? = inconclusive; · = no result shown; [ ] = dose if it differs, or a comment. A selection: hits, their analogues and other compounds. The true share with any hit is near 19%. The call rests on the fitted dose curve; in most records, active means well fitted curve in the direction sought with a large enough effect; inconclusive means small, poorly fitted or top-dose-only effect, or another doubt; inactive means no such curve, though single readings can be large; an effect the other way counts as inactive or inconclusive. Unless noted, on the % scale 0 is the no-effect control and ±100 the full control effect; potency means the concentration at half of the fitted maximal effect.

SMILES | TDP1 cell CPT | HT1080 IDH1KD tx | HT1080NT lethal | KB-3-1 tox | KB-V1 MDR tox | DT40 TDP1 no CPT
Cc1cccc(C)c1-n1ncc(C(=O)Nc2ccc3c(c2)OCCO3)c1C1CCN(C(=O)OC(C)(C)C)CC1 | ? | · | · | i | i | ?
Cn1c(N)nc(N)c(NC=O)c1=O | 1% | 2% | 19% | i | i | 13%
Cc1cccc(OC(=O)c2cc(-c3ccc(Cl)cc3)on2)c1C | -11% | · | · | i | i | -14%
CN(C)c1ccc(CNC(=O)C2CCN(S(=O)(=O)c3ccc4c(ccn4C)c3)CC2)cc1 | ? | · | · | i | i | ?
CC(C)CN(C)C(=O)CCc1nnc(Cc2cccc(C(F)(F)F)c2)o1 | 3% | 9% | 6% | i | i | 3%
O=[N+]([O-])c1cccc(OCCCN2CCC(Cc3ccccc3)CC2)c1 | ? | ? | ? | i | i | ?
CCOC(=O)[C@H]1[C@H]2COc3ccc(Cl)cc3[C@@H]2N2C(=O)c3cc(OC)ccc3NC(=O)[C@@]12C | ? | -13% | -8% | ? | i | 23µM*
CC(=O)N[C@@H](Cc1c[nH]c2ccccc12)C(=O)NCc1ccccc1 | 0% | 4% | -8% | i | i | -24%
C[C@@H]1CCCCO[C@H](CN(C)C(=O)Nc2ccc3c(c2)OCO3)[C@H](C)CN([C@@H](C)CO)C(=O)c2cc(NS(=O)(=O)c3ccc(Cl)cc3)ccc2O1 | 16µM* | -22% | -16% | i | i | 16µM*
CCn1c(C)nc2cc(-c3nc4n(n3)Cc3ccccc3-4)ccc21 | 6.5µM* | 1.8µM* | 2.1µM* | 5.8µM* | ? | 7.3µM*
CC(C)(Oc1ccc(Cl)cc1)C(=O)Nc1ccc(-c2nc3ncccc3o2)cc1 | 16µM* | · | · | i | i | 18µM*
COc1ccc(N2CCN(C(c3nnnn3C3CCCC3)C(C)C)CC2)cc1 (configuration not stated) | 21µM* | 8% | 14% | i | i | 18µM*
COc1ccccc1C(c1nnnn1Cc1ccco1)N1CCN(c2cccc(C)c2C)CC1 (configuration not stated) | 18µM* | ? | -24% | ? | ? | 16µM*
Cc1cc(C)c(NC(=O)Nc2ccccc2)c(Cl)c1 | 16µM* | 17% | 18% | i | i | ?
CC(=O)Nc1ccc(NC(=O)/C=C/c2ccc3c(c2)OCO3)cc1 | -5% | -19% | ? | i | i | -4%
CCN(CC(=O)Nc1ccc(C(=O)OC)cc1)Cc1ccccc1 | -18% | 4% | 4% | i | i | -2%
CCC(=O)c1ccc(OCC(O)CN2CCN(c3ccc(F)cc3)CC2)cc1 (configuration not stated) | -2% | 10% | -1% | i | i | -13%
Cc1ccc(NC(=O)COc2ccccc2)cc1S(=O)(=O)N1CCCCCC1 | ? | -11% | 1% | i | i | 29µM*
C/C(=N\NC(=O)c1ccc(O)cc1)c1cccc(NC(=O)c2ccc(Cl)cc2)c1 | ? | -22% | -19% | i | i | 12µM*
O=C(NCC1CCCO1)c1ccc(CS(=O)(=O)c2ccc(Cl)cc2)o1 (configuration not stated) | ? | 5% | 16% | i | 23µM* | -1%
CC(C)(C)OC(=O)CC[C@@H](C(=O)N1CCN(C(=O)OC(C)(C)C)CC1)n1cc(C(Cc2ccc(O)cc2)NC(=O)OC(C)(C)C)nn1 (some centres not stated) | 18µM* | 12% | 8% | i | i | 16µM*
CC[n+]1ccnc2ccccc21 | 2.2µM* | · | · | i | ? | 2.8µM*
CC1CC(C)CN(C(=O)CN2C(=O)NC3(CCCCCCC3)C2=O)C1 (configuration not stated) | -8% | -3% | -1%[9.24 µM] | i | i | 0%
COc1cc(C(=O)Nc2ccc(NC(=O)c3ccc(Br)cc3)cc2)cc(OC)c1OC | -2% | · | · | i | i | -4%
CC(=O)c1cccc(OCc2cc(C(=O)N(C)Cc3nccs3)no2)c1 | ? | 2% | 10% | i | i | -33%
SMILES | TDP1 cell CPT | HT1080 IDH1KD tx | HT1080NT lethal | KB-3-1 tox | KB-V1 MDR tox | DT40 TDP1 no CPT
O=C(Cn1cc(S(=O)(=O)Cc2ccccc2F)c2ccccc21)NCc1ccccc1Cl | ? | · | · | i | i | ?
Brc1cccc[n+]1C/C=C/C[n+]1ccccc1Br | 0% | · | · | i | i | -18%
O=C(NCc1cccc(C(F)(F)F)c1)c1ccc2sc(C3=C[C@@H](O)[C@@H](O)[C@@H](CO)O3)nc2c1 | 12µM* | 2% | 10% | i | i | 12µM*
COc1ccc(CNC(=O)C(=O)NCCCn2ccnc2)cc1 | -17% | 7% | -1% | i | i | 8%
CC1(C(=O)NCc2ccccc2Br)CCN1Cc1csc2ccccc12 (configuration not stated) | ? | ? | ? | i | ? | ?
O=c1nc(-c2ccccc2)c2cc(Br)ccc2[nH]1 | 0.33µM* | 10% | -1% | i | i | 0.23µM*
CCOc1ccc2oc(C(=O)OCC(=O)NC3CCCC3)c(C)c2c1 | ? | 3% | -5% | i | i | -10%
CN(Cc1ccccc1F)c1nc(-c2cccs2)nc2ccccc12 | ? | -14% | -16% | i | ? | ?
Cn1cc(C(=O)c2ccc(Cl)cc2Cl)cc1C(=O)N/N=C(\N)COc1ccc(Cl)cc1Cl | ? | ? | ? | 18µM* | ? | ?
Oc1ccccc1-c1nc(NCc2ccco2)c2ccccc2n1 | -18% | -26% | -25% | i | i | ?
COc1cccc(N2CCN(C(=O)c3cc4cc5cc(C)ccc5nc4s3)CC2)c1 | -23% | · | · | i | i | -28%
COc1ccc(/C=C/C(=O)OCC(=O)N2c3ccccc3CC2C)c(OC)c1 (configuration not stated) | ? | 2% | 4% | i | i | 18µM*
CC(C)CCNC(=O)Cn1c2c(c(-c3ccccc3Cl)cc1=O)CCC2 | -23% | -7% | -6% | i | i | ?
CC(C)(C)c1ccc(C(=O)NCC(c2cccs2)S(=O)(=O)c2ccc(F)cc2)cc1 (configuration not stated) | 18µM* | · | · | ? | ? | 21µM*
COc1ccc2[nH]c(=O)cc(C(=O)O)c2c1 | 0% | 5% | 8% | i | i | -3%
COc1ccc(-n2c(C)c3c(OC)cccc(=O)c3c2C)cc1 | ? | 15% | 13% | i | 18µM* | ?
COc1ccc(CN2CCN(C(=O)C3CCC(CNS(=O)(=O)c4ccc(C)cc4)CC3)CC2)c(OC)c1OC (configuration not stated) | ? | -2% | -11% | i | ? | 21µM*
